ChEMBL document CHEMBL5724796, “Tm Shift (DSF) assay results for EUbOPEN Chemogenomics Library” (2024)
Values joined by “and” are separate entries in the source; they are usually repeats but may differ in a detail not shown here. Identical values can stand only once. Residues, ends and D or L forms follow the SMILES beside them. *: point of attachment. Cbz = O=C(OCc1ccccc1)*; CH2F = FC*

Legend:
Conditions in all cases: Compound concentration 20.0 uM
[1] = target: Tyrosine-protein kinase ABL1 (Homo sapiens) (UniProt P00519)
[2] = target: Cyclin-dependent kinase 2 (Homo sapiens) (UniProt P24941)
[3] = target: Casein kinase I isoform delta (Homo sapiens) (UniProt P48730)
[4] = target: Glycogen synthase kinase-3 beta (Homo sapiens) (UniProt P49841)
[5] = target: Mitogen-activated protein kinase 1 (Homo sapiens) (UniProt P28482)
[6] = target: T1, Aurora kinase A (Homo sapiens) (UniProt O14965)
T1 sequence (whole entry): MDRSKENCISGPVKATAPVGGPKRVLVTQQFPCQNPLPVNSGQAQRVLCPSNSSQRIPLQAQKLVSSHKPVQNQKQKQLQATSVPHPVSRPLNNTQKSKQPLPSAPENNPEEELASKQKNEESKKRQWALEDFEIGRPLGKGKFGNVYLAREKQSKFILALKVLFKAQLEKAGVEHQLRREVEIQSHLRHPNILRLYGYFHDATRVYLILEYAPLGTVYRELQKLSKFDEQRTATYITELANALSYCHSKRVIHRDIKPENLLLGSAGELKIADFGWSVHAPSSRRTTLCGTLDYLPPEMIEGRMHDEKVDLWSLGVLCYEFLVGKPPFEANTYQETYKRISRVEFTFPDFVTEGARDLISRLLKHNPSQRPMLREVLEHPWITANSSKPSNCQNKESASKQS

[7] = target: T2, Transcription intermediary factor 1-alpha (Homo sapiens) (UniProt O15164)
T2 sequence (whole entry): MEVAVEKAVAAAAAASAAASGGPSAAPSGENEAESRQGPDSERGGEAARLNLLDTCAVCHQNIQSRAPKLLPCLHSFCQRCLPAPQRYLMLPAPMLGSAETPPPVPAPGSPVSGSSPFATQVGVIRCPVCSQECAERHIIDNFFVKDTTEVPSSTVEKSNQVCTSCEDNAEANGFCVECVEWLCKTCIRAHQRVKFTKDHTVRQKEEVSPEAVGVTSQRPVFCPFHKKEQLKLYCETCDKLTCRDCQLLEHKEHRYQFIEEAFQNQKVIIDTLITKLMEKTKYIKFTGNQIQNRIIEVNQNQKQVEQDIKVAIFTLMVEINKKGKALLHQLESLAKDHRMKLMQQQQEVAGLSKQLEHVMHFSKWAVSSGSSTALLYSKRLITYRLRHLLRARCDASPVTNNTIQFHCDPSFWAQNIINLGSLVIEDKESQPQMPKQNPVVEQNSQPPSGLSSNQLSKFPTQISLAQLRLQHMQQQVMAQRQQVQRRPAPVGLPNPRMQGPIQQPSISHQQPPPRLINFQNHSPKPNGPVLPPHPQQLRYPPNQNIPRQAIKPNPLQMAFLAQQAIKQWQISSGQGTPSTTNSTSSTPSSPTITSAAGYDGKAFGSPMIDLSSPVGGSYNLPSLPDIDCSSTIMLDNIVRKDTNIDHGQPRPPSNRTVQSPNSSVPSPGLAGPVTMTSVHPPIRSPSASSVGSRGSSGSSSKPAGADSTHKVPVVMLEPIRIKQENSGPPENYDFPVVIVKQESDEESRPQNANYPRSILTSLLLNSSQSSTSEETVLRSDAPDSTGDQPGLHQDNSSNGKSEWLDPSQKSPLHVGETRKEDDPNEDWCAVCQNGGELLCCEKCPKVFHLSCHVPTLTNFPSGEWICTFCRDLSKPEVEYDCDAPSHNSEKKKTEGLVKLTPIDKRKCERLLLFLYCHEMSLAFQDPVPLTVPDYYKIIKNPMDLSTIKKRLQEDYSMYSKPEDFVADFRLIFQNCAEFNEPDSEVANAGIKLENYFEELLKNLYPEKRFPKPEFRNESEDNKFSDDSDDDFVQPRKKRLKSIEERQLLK

[8] = target: Bromodomain-containing protein 4 (Homo sapiens) (UniProt O60885)

Sequence of Mitogen-activated protein kinase 1 (Homo sapiens) (P28482 whole entry): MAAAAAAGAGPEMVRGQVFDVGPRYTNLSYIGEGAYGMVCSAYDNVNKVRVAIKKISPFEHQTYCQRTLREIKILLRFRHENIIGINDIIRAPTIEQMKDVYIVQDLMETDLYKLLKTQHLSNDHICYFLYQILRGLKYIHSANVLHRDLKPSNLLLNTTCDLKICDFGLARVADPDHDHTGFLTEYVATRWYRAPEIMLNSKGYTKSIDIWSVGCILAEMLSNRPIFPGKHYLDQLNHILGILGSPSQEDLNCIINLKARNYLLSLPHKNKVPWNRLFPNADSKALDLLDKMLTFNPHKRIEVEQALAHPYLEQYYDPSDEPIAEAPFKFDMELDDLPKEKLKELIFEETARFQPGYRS
Sequence of Casein kinase I isoform delta (Homo sapiens) (P48730 whole entry, looked up, canonical isoform): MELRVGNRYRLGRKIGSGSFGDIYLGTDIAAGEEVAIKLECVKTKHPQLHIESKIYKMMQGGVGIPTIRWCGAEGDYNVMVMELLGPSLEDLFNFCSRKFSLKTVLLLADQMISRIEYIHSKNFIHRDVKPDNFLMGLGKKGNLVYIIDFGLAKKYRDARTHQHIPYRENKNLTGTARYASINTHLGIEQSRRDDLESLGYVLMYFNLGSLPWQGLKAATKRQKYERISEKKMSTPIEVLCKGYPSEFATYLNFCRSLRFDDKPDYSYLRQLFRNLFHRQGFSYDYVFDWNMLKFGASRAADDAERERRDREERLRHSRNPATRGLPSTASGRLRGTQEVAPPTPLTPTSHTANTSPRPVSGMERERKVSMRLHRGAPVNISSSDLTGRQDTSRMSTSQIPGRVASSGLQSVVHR
Sequence of Glycogen synthase kinase-3 beta (Homo sapiens) (P49841 whole entry, looked up): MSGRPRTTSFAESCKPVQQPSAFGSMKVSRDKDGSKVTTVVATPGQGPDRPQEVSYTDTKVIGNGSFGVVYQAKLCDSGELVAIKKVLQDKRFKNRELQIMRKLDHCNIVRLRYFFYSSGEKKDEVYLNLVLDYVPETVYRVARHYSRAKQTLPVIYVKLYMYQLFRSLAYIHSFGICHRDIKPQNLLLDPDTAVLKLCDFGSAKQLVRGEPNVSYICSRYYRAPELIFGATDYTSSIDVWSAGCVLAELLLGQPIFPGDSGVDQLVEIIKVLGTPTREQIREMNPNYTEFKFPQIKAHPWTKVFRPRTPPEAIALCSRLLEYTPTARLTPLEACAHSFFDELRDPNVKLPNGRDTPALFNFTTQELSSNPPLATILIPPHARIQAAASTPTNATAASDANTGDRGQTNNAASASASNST
Sequence of Tyrosine-protein kinase ABL1 (Homo sapiens) (P00519 whole entry): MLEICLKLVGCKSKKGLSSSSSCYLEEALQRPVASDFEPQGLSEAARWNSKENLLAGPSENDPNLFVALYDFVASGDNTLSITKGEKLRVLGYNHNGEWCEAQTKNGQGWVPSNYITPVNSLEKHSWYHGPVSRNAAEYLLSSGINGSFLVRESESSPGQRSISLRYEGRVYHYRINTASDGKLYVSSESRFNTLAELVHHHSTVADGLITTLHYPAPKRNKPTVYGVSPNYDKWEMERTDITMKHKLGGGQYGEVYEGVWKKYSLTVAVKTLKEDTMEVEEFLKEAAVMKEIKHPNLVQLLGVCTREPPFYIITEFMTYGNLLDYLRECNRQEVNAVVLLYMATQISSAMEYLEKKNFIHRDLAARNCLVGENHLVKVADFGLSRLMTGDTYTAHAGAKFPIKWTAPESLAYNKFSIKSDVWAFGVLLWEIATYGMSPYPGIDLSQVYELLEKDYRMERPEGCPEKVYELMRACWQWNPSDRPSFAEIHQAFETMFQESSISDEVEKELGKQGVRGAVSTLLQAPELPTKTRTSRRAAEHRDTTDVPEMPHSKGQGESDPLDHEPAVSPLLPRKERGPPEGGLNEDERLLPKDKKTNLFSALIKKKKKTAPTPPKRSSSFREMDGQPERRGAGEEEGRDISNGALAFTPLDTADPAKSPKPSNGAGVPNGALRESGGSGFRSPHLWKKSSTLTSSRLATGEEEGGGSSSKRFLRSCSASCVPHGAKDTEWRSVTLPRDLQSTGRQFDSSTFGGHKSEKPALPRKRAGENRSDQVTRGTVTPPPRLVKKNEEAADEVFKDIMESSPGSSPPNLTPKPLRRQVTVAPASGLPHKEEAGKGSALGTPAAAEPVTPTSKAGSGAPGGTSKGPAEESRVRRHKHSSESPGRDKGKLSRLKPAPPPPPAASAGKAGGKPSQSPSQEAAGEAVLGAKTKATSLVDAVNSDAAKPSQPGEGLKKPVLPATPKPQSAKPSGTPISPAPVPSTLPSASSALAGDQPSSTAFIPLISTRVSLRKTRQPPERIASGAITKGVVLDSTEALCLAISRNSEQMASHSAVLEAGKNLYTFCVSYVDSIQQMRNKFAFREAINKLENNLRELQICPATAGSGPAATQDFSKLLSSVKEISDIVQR

| Compound | ΔTm [1] | ΔTm [2] | ΔTm [3] | ΔTm [4] | ΔTm [5] | ΔTm [6] | ΔTm [7] | ΔTm [8] |
| --- | --- | --- | --- | --- | --- | --- | --- | --- |
| COc1ccccc1S(=O)(=O)Nc1ccc2c(c1)CN(C)C(=O)N2 | 0.3 °C | 0.12 °C | -0.3 °C | -0.34 °C | 0.22 °C | -2.31 °C | -0.41 °C |  |
| CNCc1ccc(-c2[nH]c3cc(F)cc4c3c2CCNC4=O)cc1 | 0.58 °C | 0.36 °C | 0.56 °C | 5.05 °C | 0.13 °C |  | -0.05 °C | -1.77 °C |
| Cc1nc(Nc2ncc(C(=O)Nc3c(C)cccc3Cl)s2)cc(N2CCN(CCO)CC2)n1 |  | 0.19 °C | 1.36 °C | -0.52 °C | -0.01 °C | 4.44 °C | -0.67 °C | -1.33 °C |
| COC(=O)CC[C@H](NC(=O)[C@H](Cc1c[nH]c2ccccc12)NC(=O)OCc1ccccc1)C(=O)N[C@@H](Cc1cnc[nH]1)C(=O)N[C@@H](CC(=O)OC)C(=O)CF (Cbz-WE(OMe)HD(OMe)-CH2F) | 0.62 °C | 0.18 °C | 0.21 °C | -0.68 °C | -0.1 °C | -0.45 °C | -0.87 °C | -1.63 °C |
| COc1c(CN)cc(CN)cc1OCCCN1Cc2ccccc2C1 | 0.19 °C | -0.14 °C | -0.24 °C | -0.15 °C | 0.22 °C | -2.26 °C | 0.95 °C | -1.72 °C |
| CC(C)(C)OC(=O)Nc1ccc(CNc2nccc(Nc3cc(C(=O)OC(C)(C)C)[nH]n3)n2)cc1 | 2.57 °C | 5.67 °C | 0.13 °C | 0.97 °C | -2.08 °C | 26.1 °C | 0.26 °C | -0.88 °C |
| COc1cc(Nc2ncc(F)c(Nc3ccc4c(n3)NC(=O)C(C)(C)O4)n2)cc(OC)c1OC | 4.14 °C | 0.13 °C | -0.37 °C | 2.52 °C | -3.17 °C |  | -0.42 °C | -1.7 °C |
| CC(=O)NCC(=O)N1CCC[C@@H]1B(O)O | 0.26 °C | 1.18 °C | -0.18 °C | -0.78 °C | 0.14 °C | -1.86 °C | 0.93 °C | -0.72 °C |
| CC1(C)CC[C@]2(C(=O)O)CC[C@]3(C)C(=CC[C@@H]4[C@@]5(C)C=C(O)C(=O)C(C)(C)[C@@H]5CC[C@]43C)[C@@H]2C1 | 0.5 °C | -0.16 °C | -1.03 °C | -1.79 °C | -3.78 °C | -4.25 °C | 0.88 °C | -3.51 °C |
| N[C@@H](CCCCNC(=O)OCc1ccc([N+](=O)[O-])cc1)C(=O)N1CCCC1 | 0.09 °C | 0.15 °C | -0.16 °C | -0.58 °C | 0.13 °C | -1.1 °C | -0.07 °C | -2.69 °C |
| COc1cc2/c(=N/c3ccc(Br)cc3F)nc[nH]c2cc1OCC1CCN(C)CC1 |  | 0.52 °C | 1.25 °C | -0.61 °C | 0.07 °C |  | -1.14 °C | -0.83 °C |
| CNCC[C@@H](Oc1ccccc1C)c1ccccc1 | 0.14 °C | 0.13 °C | -0.25 °C | -0.38 °C | 0.18 °C | -1.68 °C | 0.48 °C | -2.85 °C |
| CSc1cccc(Nc2ncc3cc(-c4c(Cl)cccc4Cl)c(=O)n(C)c3n2)c1 |  | 0.94 °C | 0.35 °C |  | -1 °C | -0.33 °C |  | -0.42 °C |
| Cc1cccc(Nc2ccncc2S(=O)(=O)NC(=O)NC(C)C)c1 | 0.72 °C | -0.02 °C | -0.02 °C | -0.74 °C | 0.43 °C | -2.33 °C | 0.72 °C | -2.84 °C |
| COc1ccc(C(=O)C2CCN(CC(=O)N(Cc3nc4c(c(=O)[nH]3)COCC4)CC3CC3)CC2)cc1 | 0.52 °C | 0.34 °C | -0.4 °C | -0.12 °C | 0.46 °C | -1.35 °C | 0.91 °C | -1.61 °C |
| CC(C)Oc1ccc(C=O)cc1 | 0.27 °C | -0.05 °C | 0.18 °C | -0.88 °C | 0.02 °C | -1.79 °C | -0.93 °C | -1.93 °C |

| Compound | ΔTm [1] | ΔTm [2] | ΔTm [3] | ΔTm [4] | ΔTm [5] | ΔTm [6] | ΔTm [7] | ΔTm [8] |
| --- | --- | --- | --- | --- | --- | --- | --- | --- |
| N[C@@H](CCNCc1ccc(Cl)cc1)C(=O)N1CCCCC1 | 0.49 °C | 0 °C | -0.34 °C | -0.21 °C | 0.19 °C | -2.45 °C | 0.39 °C | -3.21 °C |
| CC(=O)N[C@@H](Cc1ccc(O)cc1)C(=O)N[C@H](C(=O)N[C@@H](C)C(=O)N[C@@H](CC(=O)O)C(=O)CCl)C(C)C | 0.08 °C | -0.27 °C | 0.22 °C | -1.19 °C | -0.01 °C | -1.19 °C | -1.17 °C | -2.91 °C |
| Cc1cccc(N/N=C(\C(=O)c2cccs2)C(=O)C(F)(F)F)c1 | 0.48 °C | 0.44 °C | -0.01 °C | -0.93 °C | 0.19 °C | -1.9 °C | -1.89 °C | -1.9 °C |
| Nc1ncnc2nc(-c3ccc(N4CCOCC4)nc3)cc(-c3cccc(Br)c3)c12 | 4.32 °C | 0.07 °C | 2.63 °C | -0.95 °C | -0.25 °C | 0.37 °C | 0.24 °C | -3.54 °C |
| CNc1ncc2cc(-c3cc(NC(=O)NCCC(C)(C)C)c(F)cc3C)c(C)nc2n1 |  | 0.45 °C | 0.25 °C | 1.15 °C | -2.34 °C | -0.92 °C | -0.11 °C | -2.79 °C |
| NC(=O)C1CCCc2c1[nH]c1ccc(Cl)cc21 (centres undefined) | 0.6 °C | 0.2 °C | -0.38 °C | 0.62 °C | 0.17 °C | -0.98 °C | -0.37 °C | -2.56 °C |
| COc1ccccc1C(=O)Nc1cc2c(cc1N1CCCCC1)n(C)c(=O)n2C | 0.35 °C | 0.1 °C | 0.01 °C | 0.08 °C | 0.17 °C | -1.43 °C | -0.76 °C | -2.11 °C |
| CCCCCCNC(=O)n1cc(Cl)c(=O)n(C(=O)OCC(C)C)c1=O | 0.44 °C | 0.16 °C | -0.34 °C | -0.76 °C | -0.05 °C | -0.58 °C | 0.93 °C | -0.35 °C |
| NS(=O)(=O)c1cc(-c2nnn[nH]2)c(NCc2cccs2)cc1Cl | 0.69 °C | 1.03 °C | 0.19 °C | 1.34 °C | 0.84 °C | -1.94 °C | 0 °C | -1.05 °C |
| N#Cc1ccc(Nc2cnccc2SCc2ccccc2C(=O)O)c2ccccc12 | 0.28 °C | 0.57 °C | -0.12 °C | 0 °C | 0.32 °C | -0.47 °C | 1.31 °C | 1.65 °C |
| CCC[C@H]1CNCc2c1[nH]c(=O)c(C#N)c2N1CCC2(CC1)CC2 | 0.01 °C | -0.06 °C | 0.15 °C | -0.31 °C | -0.08 °C | -0.93 °C | -1.34 °C | -1.65 °C |
| CC(C)(C)NS(=O)(=O)c1ccc(NC(=O)[C@H](Cc2ccccc2)NC(=O)c2ccc(F)cc2)cc1 | 2.48 °C | 0.06 °C | 0.21 °C | 2.59 °C | -3.67 °C | -0.32 °C | -0.1 °C | -1.97 °C |
| FC(F)(F)Oc1ccc(Oc2ccnc(N3CCC(NC(=S)Nc4cccnc4)CC3)c2Cl)c(Cl)c1 | 0 °C and -0.06 °C | -0.35 °C and 0.35 °C | -2.73 °C and 0.27 °C |  |  | 0.16 °C and -1.29 °C | 1.66 °C and 0 °C | -3.17 °C and -5.35 °C |
| CCN(CC)c1ccc(C2=NNC(=O)C[C@H]2C)cc1[N+](=O)[O-] | 0.04 °C | -0.04 °C | 0.06 °C | 0.13 °C | -0.11 °C | -0.2 °C | -0.15 °C | 0.2 °C |
| CC#C[C@]1(O)CC[C@H]2[C@@H]3CCC4=CC(=O)CCC4=C3[C@@H](c3ccc(N(C)C)cc3)C[C@@]21C | 0.11 °C | -0.02 °C | 0.02 °C | -1.3 °C | -0.7 °C | -1.55 °C | -0.92 °C | -2.39 °C |
| CC(C)(C)C1CCN(C(=O)n2ncc(C(O)(c3ccccc3)c3ccccc3)n2)CC1 | -2.72 °C | -2.83 °C | 0.67 °C | -5.44 °C | 0.52 °C | -4.85 °C | -0.34 °C | -5.41 °C |
